Measured values as given in the supplement of paper PMC3334620.
The full ranking holds about 33,000 sequences; the median of “E-score (-0.5 to 0.5)” is about -0.054, and the highest 2% start at about 0.39. The sample holds the highest values, similar sequences and a random draw of the others, so the mix is not that of the screen.

Each sequence was assayed against Ylr278c (UniProt Q05854) (assay: PBM E-score (8-mer binding enrichment) (E-score (-0.5 to 0.5)); higher = stronger / more preferred TF binding). Conditions: protein concentration: 200 nM; construct: GST-DNA-binding domain.
Summary of the method: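 Each ungapped eight-base word and its reverse complement, pooled, received an E-score from the Universal PBM Analysis Suite. Underlying scans, normalised with masliner, recorded fluorescent anti-GST bound to GST-tagged yeast transcription factors. These were applied at about 100-200 nM to universal all-10-mer Agilent arrays double-stranded by primer extension.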

Sequence of UniProt Q05854 (Q05854 whole entry, the tested form may be a part): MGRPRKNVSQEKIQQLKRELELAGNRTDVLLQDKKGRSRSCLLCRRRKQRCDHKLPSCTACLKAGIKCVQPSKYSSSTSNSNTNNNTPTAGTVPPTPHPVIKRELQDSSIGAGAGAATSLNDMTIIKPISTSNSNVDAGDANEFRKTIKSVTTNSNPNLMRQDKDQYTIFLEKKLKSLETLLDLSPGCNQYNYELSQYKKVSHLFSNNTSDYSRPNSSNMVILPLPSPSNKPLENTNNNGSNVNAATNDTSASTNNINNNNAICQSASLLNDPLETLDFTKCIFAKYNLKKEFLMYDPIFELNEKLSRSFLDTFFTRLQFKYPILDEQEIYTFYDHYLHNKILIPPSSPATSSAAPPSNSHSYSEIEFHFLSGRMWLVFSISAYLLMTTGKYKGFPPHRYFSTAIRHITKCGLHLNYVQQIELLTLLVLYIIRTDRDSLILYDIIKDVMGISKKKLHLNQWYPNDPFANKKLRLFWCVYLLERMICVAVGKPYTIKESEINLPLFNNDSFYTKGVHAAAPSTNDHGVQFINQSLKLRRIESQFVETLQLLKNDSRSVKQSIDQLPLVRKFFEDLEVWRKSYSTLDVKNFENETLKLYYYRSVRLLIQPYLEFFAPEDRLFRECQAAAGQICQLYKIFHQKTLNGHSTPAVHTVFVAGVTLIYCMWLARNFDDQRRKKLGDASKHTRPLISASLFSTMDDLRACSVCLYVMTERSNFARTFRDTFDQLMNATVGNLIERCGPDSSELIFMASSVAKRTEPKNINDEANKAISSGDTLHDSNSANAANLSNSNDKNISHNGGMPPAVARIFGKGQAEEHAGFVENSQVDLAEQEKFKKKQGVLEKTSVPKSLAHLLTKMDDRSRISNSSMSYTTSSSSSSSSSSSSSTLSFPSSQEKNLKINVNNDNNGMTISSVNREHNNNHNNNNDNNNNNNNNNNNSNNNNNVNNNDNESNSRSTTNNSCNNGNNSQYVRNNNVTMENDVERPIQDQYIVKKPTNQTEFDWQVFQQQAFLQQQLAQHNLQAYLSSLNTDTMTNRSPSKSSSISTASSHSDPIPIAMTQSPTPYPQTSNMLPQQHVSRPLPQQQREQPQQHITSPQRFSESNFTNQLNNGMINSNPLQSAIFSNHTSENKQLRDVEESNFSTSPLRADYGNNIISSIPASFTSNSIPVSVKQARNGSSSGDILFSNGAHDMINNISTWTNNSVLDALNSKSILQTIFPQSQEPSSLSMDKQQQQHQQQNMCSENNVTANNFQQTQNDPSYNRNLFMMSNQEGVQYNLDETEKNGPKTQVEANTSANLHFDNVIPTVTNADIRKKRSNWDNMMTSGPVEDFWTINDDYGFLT

Sequence	PBM E-score
CCGGGGAC	0.242
AGGCGCCG	0.206
CGACTTAG	-0.168
CCCCGGGG	0.412
CCCTCCAG	-0.0892
AAAGCCTT	-0.162
ACCCAGTC	-0.0927
AAATCCTA	0.0982
AGCCGGCT	0.247
ACTGTTGC	0.0649
AGTGTTAT	-0.0541
CAGTCGAA	-0.212
AGACACTG	-0.321
AATTCCAT	0.0569
AATTGCAC	-0.054
CGCCCGGC	0.292
AAAAGTCC	0.371
CTCTTCTC	-0.106
AGCTACCC	-0.243
ACGGGACC	0.0315
CACCGGGA	0.352
GACCGGCA	0.258
CTGGCGGA	0.183
AGACGGAG	0.392
ATTTCCCC	0.127

Sequence	PBM E-score
GTCACCCA	-0.109
CGGATATA	0.393
CAATCCCG	0.368
GGGCTCAC	-0.0724
ATATCGGG	0.313
ACTCATCC	-0.0863
GCGGATTA	0.261
ATGCAGCG	0.0411
AATGGAAT	0.0961
TGCGGACA	0.356
ACTCCTGG	-0.0351
TCTCCGCA	0.407
AAACAACA	-0.119
GGGGCGTA	0.0266
CCGCGGAA	0.414
ACGTACTG	-0.138
CGGAGCCG	0.427
GGGAGAGA	-0.201
CATCCGGG	0.3
CTGAGCTC	0.0823
CGTCGGAA	0.43
GCAAGTGC	-0.274
TAGCCGCA	0.041
CGGAATAC	0.423
CCGGACAG	0.357

Sequence	PBM E-score
GATTCGGA	0.363
AGAAGCCG	0.241
CAGGACTG	-0.287
CTGAGGAC	0.0445
ATCCAGTA	-0.111
CGGGCGGC	0.31
CGTCTGGA	-0.166
AGGACATA	-0.278
CCTTCGGA	0.424
ACATCCGG	0.444
ATGCGGAA	0.383
ATCGGAGA	0.455
ATCCGTAG	0.134
ACCGGACA	0.401
TGCTCTAA	-0.211
GTACAACA	0.014
GTCCGTAA	0.331
ATCCGTGA	0.244
GTCACGGA	0.401
GGGAACAA	0.0828
CTGTCCGC	0.14
CAGTCCGA	0.402
AATTAGCC	0.0197
CGTTCGGA	0.41
CTCCGCAA	0.409

Sequence	PBM E-score
GCGGCGGA	0.453
AATTTCCG	0.448
GCCCGACA	0.216
CTGCGGGC	0.276
GAGCGCGC	0.182
AAATATCT	0.00279
AGGCGGAC	0.386
CTCCGCCC	0.457
GCCGGTGA	0.298
CGGAGGAC	0.423
CGCTAGGC	-0.0311
AACGGGCA	-0.0928
CCCCCGGA	0.395
GTAGGAGA	-0.0599
ACTCCAGC	-0.122
GCTTCTAC	-0.123
GGAATTCA	0.183
AGCACCGC	0.121
GGGGAGAA	0.0935
CATCCCCG	0.396
GTTCTAGA	0.0109
ATAGTCCA	-0.109
ATGTTCTG	-0.11
CCCGGCGA	0.326
AAACCCGG	0.428

Sequence	PBM E-score
ACTAGAAT	-0.0455
ACACTCCT	-0.0208
CGAAGCGC	0.197
GACAGGGC	-0.0701
CCAGATGG	-0.0985
CAGCTCCC	-0.153
AGGGCCCG	0.152
GAACTACC	0.0269
ATGCTTCC	-0.0282
ACGCTCTA	-0.183
GCGGAGAA	0.436
GGGTCCGA	0.366
ACCAGGAT	-0.0342
CGGACCAC	0.293
ACTCCGAA	0.484
CGGACTTA	0.452
GTGCTCCA	-0.118
CCTCCGAA	0.441
ACCGGATC	0.354
ACATTGCA	-0.0533
AGCCGGTC	0.134
AATCCGGA	0.466
GAGGCTAA	0.0333
GATGGGGC	-0.023
TACGGAGA	0.386

Sequence	PBM E-score
GCCAACGA	-0.181
AGCAATCG	-0.0973
ACTCCCGA	0.217
CTTCCGAC	0.273
CCAGTCCC	-0.0319
CTGAGGCC	0.115
CACCAAAC	-0.119
ACCCCCGA	0.261
GCAGGTCA	-0.134
ACTTTTCC	0.278
AACTCCCG	0.365
AATGAACG	-0.131
CAACTAAA	-0.0258
AGTTCCGG	0.433
ATCCCCTG	-0.16
GAAACTGC	0.176
GAATCGGC	0.33
ACATTCAA	0.0683
CCGCCGGA	0.462
CTTAAGAA	-0.14
AACCGGCG	0.361
CGATTTTC	0.153
CTGAGGGC	-0.251
GACTGGAA	-0.161
CTCATGGC	-0.0203

Sequence	PBM E-score
CCTCCGCA	0.359
AAATCGGA	0.43
AAGCTCTG	-0.356
GACCCGGC	0.184
AGGAGTAG	-0.00627
TTCGAAAA	0.0013
CGAGAATA	0.0398
AGAGTTGG	-0.115
AGGTGTCG	0.0347
ATTGGAAG	-0.0562
GGGGCGGA	0.412
ATACACAT	-0.212
AATTCCGA	0.48
GTGGCGGA	0.35
AGAAGTCA	-0.0826
AATTCAGG	0.127
ATGCCGCC	0.325
CACCGGAG	0.443
CCGGCGCC	0.422
CATGTACG	-0.0652
GACTAAAC	-0.0103
CTTCGCAC	-0.164
GACTCCTA	-0.191
GTCGGAGA	0.444
CCTTTCGC	0.0666

Sequence	PBM E-score
TCACTCCA	-0.0238
CCCCGGTC	0.368
CAGCTCCG	0.426
ATCCGTCC	0.18
TAATGGGA	-0.256
ATTGAACG	-0.114
CTATCGTA	-0.18
AGTCTCCA	-0.312
CCATTCAC	-0.042
TCTCCAAA	-0.126
CAACTCGC	-0.0405
AGCGGAGC	0.381
CAATCGGA	0.425
CGAGTACA	0.0348
CAATCGGC	0.129
GCCCGGGA	0.341
CCGCGCGC	0.28
AGCCCGAC	0.152
TACGCATA	-0.0249
CATAGCCA	-0.115
ACGCTCTG	-0.251
ACTACTTA	-0.0798
ACACCGGT	0.324
ACGACGCG	0.0212
CGCCGCAC	0.222

Sequence	PBM E-score
GCTGTCTA	-0.154
ACCAAGAG	-0.29
TCGGACCA	0.379
ATTCCGGG	0.443
GTGCTAGA	-0.277
GGGCCGTA	0.0879
CTCGACCA	-0.232
ATCAGGAG	-0.02
AAACGACC	-0.0492
AACGCCAA	-0.0358
AAGCCGGC	0.372
CAAAAAGG	-0.203
CCGCTCCA	0.064
CGGCGGCA	0.281
CCTAGCTA	-0.246
CGCGCGGA	0.398
TCCGGCAA	0.431
CCCTAGTC	-0.368
CCGGACGA	0.406
